Screening results as filed in PubChem.
The list is not random: actives were taken first. Their share in the collection is about 8%.
HT1080 IDH1KD tx: HT-1080 IDH1 knockdown cell toxicity (counter line). HT-1080 IDH1 knockdown viability, ATP luminescence, 48 h. Potency, µM (series often up to 46.1 µM), for inactives: top-dose activity, negative = toxicity, actives largely listed as cytotoxic. 360,000 tested, 2% active;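 further: 0% = DMSO wells and -100% = cell-free medium wells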
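Knockdown cells (IDH1KD HT-1080) received compounds 2 h after plating at 750 cells/well and were kept 48 h at 37 °C in 5% FBS RPMI. A CellTiter-Glo luminescence read gave % activity for curve fitting.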
SW480 rereplic: induces DNA re-replication in SW480 colon adenocarcinoma cells | Potency, µM (highest dose often 46.1 µM), for the others: at the top dose re-replication activation, usual class: activators | SW480 DNA re-replication, Hoechst DNA content imaging, 48 h | 340,000 tested, 1.8% active; further: % of control where 0% means no effect; nearly all actives have a fitted effect of over 55% in size
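Image-based read-out: total Hoechst fluorescence of nuclei (405 nm excitation, 500-530 nm emission), with hits raising the fraction of high-intensity nuclei. SW480 colon cells incubated 48 hr with compounds at 37 C.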
KB-3-1 cytotox: KB-3-1 parental cell cytotoxicity; KB-3-1 viability, CellTiter-Glo ATP luminescence, 72 h; Potency, µM (titrated, usually from 46.1 µM), hits mostly cytotoxic; 400,000 tested, 1.4% active; AID 1347075; further: on the % scale 0 is the no-effect control and ±100 the full control effect; nearly all actives have a fitted effect of over 60% in size
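72 h, 37 °C compound treatment of KB-3-1 parental cells; CellTiter-Glo added, 10 min, luminescence read. Data corrected against DMSO-only plates and normalized before curve fitting.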
HT1080-NT tox: kills 2HG-producing HT-1080-NT fibrosarcoma cells; HT-1080-NT fibrosarcoma viability, CellTiter-Glo ATP luminescence, 48 h; Potency, µM (doses to about 46.1 µM), without a hit: top-dose activity, negative = less viability, hits mostly cytotoxic; 360,000 tested, 1.6% active; AID 686970;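 further: NT is the 2HG producing partner of a matched IDH1 knockdown line; 0% = DMSO-treated cells and -100% = media-only wells without cells; nearly all actives have a fitted effect of over 55% in size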
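Compounds were tested in concentration-response format on HT-1080-NT cells for 48 hours at 37 degrees C. Cell viability came from CellTiter-Glo luminescence; curves were classified by r2, response magnitude and activity.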
MCF10A rereplic: induces DNA re-replication in MCF 10a normal breast cells; MCF 10A DNA re-replication, Hoechst nuclear intensity, 48 h; Potency, µM (doses to about 46.1 µM), for inactives: top-dose activity, positive = re-replication, usual class: activators; 350,000 tested, 2.9% active; AID 624296; further: % of control where 0% means no effect; nearly all actives have a fitted effect of over 50% in size
KB-V1 cytotox: kills drug-selected multidrug resistant KB-V1 cells. KB-V1 MDR cells viability, CellTiter-Glo, 72 h. Potency, µM (series often up to 46.1 µM), most hits filed as cytotoxic. 400,000 tested, 3.4% active; further: on the % scale 0 is the no-effect control and ±100 the full control effect; nearly all actives have a fitted effect of over 60% in size
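KB-V1 cells (P-gp-expressing MDR subline of KB-3-1) in phenol-red-free DMEM with 10% FBS were exposed to library compounds over a concentration series for 72 h at 37 degrees C. Viability read by CellTiter-Glo luminescence; concentration-effect curves fitted after normalization.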
Starred values were filed as active, the others as inactive; i = inactive; ? = inconclusive; . = not tested or not shown. The call rests on the fitted dose curve; in most records, active means well fitted curve in the direction sought with a large enough effect; inconclusive means small, poorly fitted or top-dose-only effect, or another doubt; inactive means no such curve, though single readings can be large; an effect the other way counts as inactive or inconclusive. Potency means the concentration at half of the fitted maximal effect.

SMILES | HT1080 IDH1KD tx | SW480 rereplic | KB-3-1 cytotox | HT1080-NT tox | MCF10A rereplic | KB-V1 cytotox
Cc1ccccc1OCCSc1nc2ccc(NC(=O)c3cccs3)cc2s1 | . | . | ? | . | . | i
CCCCNC(=O)CCCN1C(=O)CCn2nc(-c3cccn3C)cc21 | . | . | i | . | . | i
O=C(CC1Sc2ccccc2NC1=O)NNc1cccc(Cl)c1Cl (stereo not given) | ? | ? | i | ? | 20.3% | 20.6µM*
N#C/C(=C\c1c(N(Cc2ccccc2)Cc2ccccc2)nc2ccccn2c1=O)C(N)=O | 0.3% | -8.3% | i | 0.3% | -0.6% | ?
CCN(CC)S(=O)(=O)c1ccc(N2CCCC2)c(NS(=O)(=O)c2ccc(OC)cc2)c1 | -0.3% | ? | i | -2.2% | -6.6% | 4.11µM*
COc1cc2c(cc1OC)C(C)N(C(=O)Nc1ccccc1)CC2 (stereo not given) | 2.59µM* | 5.17µM* | 6.51µM* | 2.91µM* | ? | ?
CC(=O)Nc1c(O)cc(Br)c2nonc12 | . | . | i | . | . | ?
COc1cc(/C=C(\C#N)c2ccccn2)ccc1OCc1ccccc1 | 4.6% | 0.0% | i | 0.5% | -13.8% | i
Cc1cc(Br)cn2cc(C(=O)O)nc12 | 8.7% | -104.2% | i | 3.8% | -7.7% | i
O=C1CC(c2ccc3c(c2)OCCO3)Oc2ccccc21 (stereo not given) | -2.6% | ? | i | 15.9% | ? | i
COC(=O)c1cc(OC)c(OC)cc1NC(=O)Cc1ccccc1[N+](=O)[O-] | ? | -8.0% | i | 1.2% | -17.3% | 2.31µM*
CCc1c(C)sc(NC(=O)c2cccs2)c1C(=O)OC(C)C | 8.1% | 9.1% | i | 14.7% | 10.3µM* | i
CCCCN(CC)C(=O)Cn1nc(Cc2ccncc2)c2ccccc2c1=O | 10.2% | -1.9% | i | 11.6% | -10.7% | i
CCOC(=O)c1ccccc1NC(=O)CSc1ncc(CO)n1Cc1ccc(C)cc1 | . | . | i | . | . | i
COc1cc(S(=O)(=O)Nc2cc(C)cc(C)c2)ccc1F | ? | ? | i | ? | ? | 23.1µM*
O=C(Cc1ccc(-c2ccccc2)cc1)NCc1ccccc1 | ? | 1.3µM* | 0.082µM* | ? | 0.116µM* | 0.291µM*
Cc1ccc(S(=O)(=O)Nc2cccc(-c3ccc4nncn4n3)c2)cc1 | 3.26µM* | 2.59µM* | 3.66µM* | 4.61µM* | 4.11µM* | 16.4µM*
CSc1nnc(-c2ccc(C(F)(F)F)nc2C)o1 | ? | ? | i | ? | 3.8% | i
CCOc1cc(/C=C2/C(=O)ON=C2C)ccc1OCc1ccccc1 | 1.0% | ? | i | 11.1% | ? | i
Clc1cccc(C2=NC(c3cccs3)=Nc3ccc(Br)cc3N2)c1 | . | . | i | . | . | i
CC(=O)Nc1ccc(N2CCOCC2)c(S(=O)(=O)Nc2ccccc2Cl)c1 | 0.5% | . | i | -0.5% | . | i
CCc1nnc(NC(=O)CSc2nnc(C)n2-c2ccc(C)cc2)s1 | 4.6% | -5.2% | i | 7.8% | 2.2% | 20.6µM*
CCOc1ccccc1N1CCN(c2ncnc3scc(-c4ccc(OC)cc4)c23)CC1 | ? | ? | 13µM* | ? | ? | ?
Nc1ccc2c(c1)nnn2-c1ccccc1 | 2.2% | 5.9% | i | 1.1% | -6.3% | i
Cc1cc(-c2ccc(C)c(S(=O)(=O)N3CCN(c4cccc(C(F)(F)F)c4)CC3)c2)on1 | . | . | ? | . | . | i
SMILES | HT1080 IDH1KD tx | SW480 rereplic | KB-3-1 cytotox | HT1080-NT tox | MCF10A rereplic | KB-V1 cytotox
Cc1cccc2c(=O)[nH]c3c(-c4nc(-c5ccc(Cl)cc5)cs4)c(O)cn3c12 | . | . | i | . | . | i
O=C(NCc1ccccc1)c1cc2ccc(O)cc2oc1=O | -9.0% | 7.31µM* | i | -1.7% | 16.4µM* | i
O=S(=O)(c1ccccc1S(=O)(=O)N1CCCCC1)N1CCCCC1 | -22.0% | 6.5% | i | ? | 3.4% | 14.6µM*
NC(=O)CSc1nc2c(c(=O)n1-c1ccccc1)C1(CCCCC1)Cc1ccccc1-2 | 13µM* | 6.1% | ? | ? | ? | ?
C=CCC(O)(CC=C)C(C)N (stereo not given) | 8.0% | -20.2% | i | 0.5% | 0.9% | ?
CCCCn1nnnc1C(c1ccccc1)N1CCCN(Cc2ccc(F)cc2)CC1 (stereo not given) | -23.4% | . | ? | ? | . | 8.2µM*
CCN1CCN(c2cc(=O)n(Cc3ccc(F)cc3)c(=O)[nH]2)CC1 | 4.8% | -9.1% | i | 2.4% | 3.2% | i
Cc1nc(SCC(=O)NCc2ccc3c(c2)OCO3)c(C#N)c2c1CCCC2 | 2.4% | -12.4% | i | 4.4% | -2.2% | i
COc1ccccc1C1CC(=O)Nc2cc3c(cc21)OCCO3 (stereo not given) | 1.78µM* | 2.06µM* | ? | 2.24µM* | 3.66µM* | 5.8µM*
CN(C)S(=O)(=O)N(CC(=O)Nc1ccc(Br)cc1F)c1ccccc1 | . | . | i | . | . | i
c1ccc(N2CCN(c3nc4cc5c(cc4s3)OCCO5)CC2)cc1 | 2.3% | -4.3% | ? | 6.4% | -0.5% | 2.59µM*
CCCN1C(=O)C(Cc2nc3ccccc3c(=O)n2-c2cccc(C)c2)c2ccccc21 (stereo not given) | . | . | i | . | . | i
CSc1ccc(NC(=O)N2CCN(c3nc4ccccc4s3)CC2)cc1 | -5.0% | 1.8% | ? | 2.2% | 3.5% | 2.59µM*
CNc1sc(C(=O)c2ccc(F)cc2)c(N)c1-c1nc2ccccc2s1 | 6.31µM* | 5.17µM* | i | 11.2µM* | 16.4µM* | i
Clc1cccc(-c2cc3nc4c(c(NCc5ccco5)n3n2)CCCC4)c1 | -14.4% | ? | i | ? | 23.1% | 20.6µM*
Cc1ccc(NC(=O)COC(=O)C2(c3ccc(Cl)cc3)CCCC2)cc1 | ? | ? | ? | ? | 20.6µM* | i
Cc1cc(OCCOc2cccc3cccnc23)cc(C)c1Cl | ? | 11.3% | i | ? | 23.1µM* | i
CCN1C(=O)C(CC(=O)Nc2ccc(OC)cc2)N(CCc2ccccc2)C1=S (stereo not given) | ? | -5.4% | ? | ? | 7.3% | 20.6µM*
